The record followed here is PubChem BioAssay.

Assay [1] is described as follows: inhibitors of TNFa-induced NFkB p65 translocation, primary screen, imaging, HUVEC, MLSMR starter and 10KST1 sets (AID 438;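 active = inhibition above 20% together with a positive visual image hit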;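 note: compound added about 3h40 before a 20 min TNFalpha stimulation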;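 for inhibition: signal is the nuclear over cytoplasmic p65 intensity ratio per well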). To be noted: HUVEC TNFa-induced p65 nuclear translocation; cell count: measured here: nuclei count (cytotoxicity indicator), at 2.08 µM; inhibition: at 2 µM, stronger effect = higher value, 0% TNFa-plus-vehicle, 100% no-TNFa wells.
Assay [2] can be described thus: reduction of polyQ htt aggregates in cells – imaging, exon1htt(103Q)mCFP cells, high-content imaging, primary screen (AID 483;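 active = visual image review flags a hit and inhibition of aggregation exceeds 20%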;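 note: compound exposure lasted 3 days before fixation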;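 for nuclei count: percent of the per-plate median nuclei count of sample wells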). To be noted: exon1htt(103Q)mCFP cell line, aggregate imaging, at 2 µM; inhibition of aggregation: stronger effect = higher value; nuclei count: measured here: cell count, toxicity.
The nature of assay [3]: endothelial E-selectin expression blockers – imaging, HUVEC, immunofluorescence, MLSMR starter and 10KST1 sets, primary screen (AID 487;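 active = visually confirmed hit in the image check and inhibition above 20%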;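 for inhibition: signal is fraction of cell area covered by stained E-selectin grains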;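 for nuclei count: 100% = median nuclei count of all wells on the same plate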). The note with it: HUVEC TNFalpha-induced E-selectin immunofluorescence imaging, at 2 µM; inhibition: stronger effect = higher value; nuclei count: measured here: cell number, toxicity.
A short description of assay [4]: Primary imaging screen for DUSP6 inhibitors that restore phospho-Erk in transfected HeLa cells, chemical complementation (AID 609;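 active = compounds giving at least 50% inhibition in the cell-based MKP-3 phosphatase rescue imaging test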;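 for inhibition: phospho-Erk level distribution per well compared with pooled transfected vehicle control wells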). To be noted: HeLa MKP-3 transfected, phospho-Erk imaging KS statistic, at 10 µM, cells stimulated with TPA for 15 min.
Assay [5] concerns the target Dual specificity protein phosphatase 6 (Homo sapiens) (UniProt Q16828). Described as above. The note with it: HeLa MKP-3 transfected, phospho-Erk imaging KS statistic; at 10 µM; stronger effect = higher value; cells stimulated with TPA for 15 min.
Assay [6] has as its target Voltage-gated potassium channel subunit beta-2 (Rattus norvegicus) (UniProt P62483). Put plainly: inhibitors of rat Kvbeta2 reductase activity – biochemical, NADPH fluorescence, primary screen (AID 622;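 active = fluorescence slope higher than the sample average by over 3 SD, cut at about -0.22 in these data, passing the limit was not always enough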;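 note: slope of raw intensity against log time taken from 70 to 1610 s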). To be noted: recombinant KvBeta, 4-cyanobenzaldehyde reduction, at 10 µM, stronger effect = higher value.
The target is the same in assay [7]. The experiment in a line: enhancers of rat Kvbeta2 NADPH turnover – biochemical, NADPH fluorescence, primary screen (AID 623;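 active = NADPH fluorescence slope more negative than the mean of all samples by about 3 SD, 99.7% confidence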;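 note: fluorescence intensity change per second fitted from 20 to 320 s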). To be noted: Recombinant KvBeta, NADPH fluorescence decrease slope, 10 min; at 10 µM; stronger effect = lower value.
The target of assay [8] is Alpha-2C adrenergic receptor (Homo sapiens) (UniProt P18825). The experiment in a line: compounds altering alpha2C-coupled GIRK flux – cell-based, HEK293 alpha2C/GIRK1/2, thallium flux, primary screen (AID 624;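 active = fluorescence slope after compound addition differing from the mean of all screened samples at 99.7% confidence, in either direction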;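 note: slope of fluorescence ratio to pre-addition baseline per second over 15 to 24 s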). To be noted: thallium flux BTC fluorescence, at 10 µM, actives lie on both sides.
A short description of assay [9]: inhibitors of larval lipid processing in zebrafish, primary screen, whole organism, PED6 fluorescence, gall bladder and intestine (AID 686;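 active = a full or partial loss of lipid-probe fluorescence in the fish gall bladder, intestine or both, judged by eye; inactive = no fluorescence loss, or compound toxic to the fish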;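 note: larvae 5 to 7 days old with five fish per well; signal comes from phospholipase A2 cleavage of quenched PED6 carried via bile; overnight exposure to compound and PED6 before scoring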). The note with it: Zebrafish larvae PED6 lipid processing, fluorescence scoring; screened at 20 µM (by protocol).
A short description of assay [10]: loss of swimming-algae plug formation – whole organism, Chlamydomonas reinhardtii, WT vs cilia-less mutant, absorbance, 96-well, primary screen (AID 463189).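 Note: 0% = wild type cc124 cells in DMSO and 100% = ciliumless bld1 mutant cells.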 The note with it: Chlamydomonas reinhardtii gravitaxis, OD600 absorbance, 2 days; at 10 µM; stronger effect = higher value.
The nature of assay [11]: blockers of RIG-like receptor reporter activation – cell-based, Sendai virus stimulus, luciferase, 10K MLSCN set, TLR/RLR signaling modifier project, primary screen (AID 602276;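 active = inhibition at or above 50% at 10 µM; inactive = inhibition below 50%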;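 note: firefly luciferase from ISG56 promoter only with Renilla not read in this screen; 0% = Sendai virus plus DMSO and 100% = medium plus DMSO without virus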). To be noted: HEK293 RL24 IRF3 luciferase reporter, at 10 µM, stronger effect = higher value.
Assay [12] is described as follows: TLR3 IRF3 reporter activation blockers – cell-based, poly I:C stimulus, luciferase, 10K MLSCN set, primary screen (AID 602277;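 active = inhibition of the reporter signal at or above 50%; inactive = inhibition below 50%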). To be noted: HEK293-TLR3 RL24 IRF3 luciferase reporter, at 10 µM, stronger effect = higher value.
Setting [13] is: measured here: cell density z-score.
[14] abbreviates: measured here: nuclear c-Myc green intensity z-score.
Where [15] appears, read: measured here: nuclear pErk red intensity z-score, stronger effect = higher value.

Where “and” joins values, the source holds several entries; their conditions need not be identical. Equal entries are not always repeated. Calls of active or inactive are those of the source.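 Rule for the calls, unless noted: active = inhibition at or above 50% relative to wild type and mutant plate controls; inactive = inhibition below 50%.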

Chain of Voltage-gated potassium channel subunit beta-2 (Rattus norvegicus) (P62483 whole entry, looked up): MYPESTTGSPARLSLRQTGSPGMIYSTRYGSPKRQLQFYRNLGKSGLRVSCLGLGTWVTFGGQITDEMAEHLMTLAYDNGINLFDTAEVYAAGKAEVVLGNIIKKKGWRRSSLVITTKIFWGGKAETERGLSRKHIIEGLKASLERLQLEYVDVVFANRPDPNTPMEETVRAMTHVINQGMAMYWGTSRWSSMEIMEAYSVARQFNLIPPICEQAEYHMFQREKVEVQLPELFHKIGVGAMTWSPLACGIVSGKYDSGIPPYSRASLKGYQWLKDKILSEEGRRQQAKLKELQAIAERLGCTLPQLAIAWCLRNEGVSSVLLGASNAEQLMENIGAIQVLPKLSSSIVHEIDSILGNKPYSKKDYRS
Chain of Dual specificity protein phosphatase 6 (Homo sapiens) (Q16828 whole entry, looked up): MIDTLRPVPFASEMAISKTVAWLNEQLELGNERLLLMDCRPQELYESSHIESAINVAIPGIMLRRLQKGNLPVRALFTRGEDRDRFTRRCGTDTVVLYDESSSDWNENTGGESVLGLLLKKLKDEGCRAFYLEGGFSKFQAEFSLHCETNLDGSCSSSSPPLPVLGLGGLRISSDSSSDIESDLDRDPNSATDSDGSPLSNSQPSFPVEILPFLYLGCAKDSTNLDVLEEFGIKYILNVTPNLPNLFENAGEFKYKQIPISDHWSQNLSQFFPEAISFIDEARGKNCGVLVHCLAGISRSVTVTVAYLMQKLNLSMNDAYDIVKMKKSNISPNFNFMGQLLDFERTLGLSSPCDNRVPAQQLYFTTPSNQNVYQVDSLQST
Chain of Alpha-2C adrenergic receptor (Homo sapiens) (P18825 whole entry, looked up): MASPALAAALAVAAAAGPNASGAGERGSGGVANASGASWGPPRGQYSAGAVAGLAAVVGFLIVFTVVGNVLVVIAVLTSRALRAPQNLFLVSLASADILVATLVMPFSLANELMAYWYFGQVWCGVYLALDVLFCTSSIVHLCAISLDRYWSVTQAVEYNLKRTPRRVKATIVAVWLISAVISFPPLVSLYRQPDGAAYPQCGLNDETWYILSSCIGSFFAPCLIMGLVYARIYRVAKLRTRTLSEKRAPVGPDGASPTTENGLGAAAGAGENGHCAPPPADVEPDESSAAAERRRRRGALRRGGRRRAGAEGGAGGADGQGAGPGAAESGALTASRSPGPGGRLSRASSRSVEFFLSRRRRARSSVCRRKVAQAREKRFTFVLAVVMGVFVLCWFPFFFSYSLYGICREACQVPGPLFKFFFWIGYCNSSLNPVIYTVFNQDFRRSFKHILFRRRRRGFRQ

In the case of `CC(=O)Nc1nnc(S(N)(=O)=O)s1`, in assay [1], the cell count stood at 660. Also, the inhibition in assay [1] is -4.8% (inactive); in assay [3] it was -29.7% (inactive); in assay [5], 13.3% (inactive); in assay [10], 0.808% (inactive) and -5.65% (inactive); in assay [11], -14.2% (inactive); in assay [12], 1.99% (inactive). Also, in assay [2], the inhibition of aggregation was -0.3% (inactive). In addition, the values for the nuclei count in [2] and in assay [3] were 93.8% and 122%, respectively. In addition, the z-score was -0.588 in [4] (setting [13]), -1.08 in assay [4] (setting [14]) and 0.272 in assay [4] (setting [15]). Moreover, in assay [6], the fluorescence slope was -0.462 (inactive). The NADPH fluorescence slope in assay [7] is -6.7e-05 (inactive). Moreover, the slope in assay [8] was 0.0054 (inactive). For the same molecule, the outcome in assay [9] was “active; no signal in intestine only”.

On to `OC(CCCN1CCC(O)(c2ccc(Cl)cc2)CC1)c1ccc(F)cc1` (stereo not drawn), for which the cell count in [1] is 686. Further, the inhibition in assay [1] was -2.4% (inactive); in assay [3] it was -82.7% (inactive); in assay [5] it was 14.6% (inactive); in assay [10] it was 20.5% (inactive); in [11] it was 12.8% (inactive); in assay [12], 40.2% (inactive). Further, the inhibition of aggregation in assay [2] was -13.4% (inactive). Further, the nuclei count in assay [2] was 116%; in assay [3] it was 118%. Also, the z-score in [4] (setting [13]) is 1.1; in assay [4] (setting [14]), 0.439; in [4] (setting [15]), -0.848. The fluorescence slope in assay [6] was -0.468 (inactive). Also, in assay [7], the NADPH fluorescence slope was -6.6e-05 (inactive). Also, the slope in assay [8] was 0.00402 (inactive). Besides, in [9], the outcome was inactive.

Consider `O=C(NC1CCS(=O)(=O)C1)N1CCCCC1` (stereo not drawn), for which the cell count in assay [1] was 486. For the same molecule, the inhibition was 0.6% (inactive) in assay [1]; -68.8% (inactive) in [3]; 1.6e-07% (inactive) in assay [5]; -28.4% (inactive) in assay [10]; 11.2% (inactive) in assay [11]; 18.8% (inactive) in assay [12]. For the same molecule, the inhibition of aggregation in assay [2] is -3.3% (inactive). Further, the nuclei count in assay [2] was 106%; in [3], 126%. For the same molecule, the results for the z-score in [4] (setting [13]), in [4] (setting [14]) and in assay [4] (setting [15]) were -0.342, 1.35 and 0.612, respectively. For the same molecule, the fluorescence slope in [6] was -0.485 (inactive). In addition, the NADPH fluorescence slope in assay [7] was -6.6e-05 (inactive). For the same molecule, the slope in assay [8] is 0.00544 (inactive). The call in assay [9] was inactive.

In the case of `OC[C@H]1O[C@@H](n2cnc3c(NC4CCCC4)ncnc32)[C@H](O)[C@@H]1O`, the cell count in [1] is 528. Besides, the inhibition was -13.1% (inactive) in [1]; -19.6% (inactive) in [3]; 11.3% (inactive) in assay [5]; 30.3% (inactive) in assay [10]; -1.14% (inactive) in assay [11]; 12.9% (inactive) in assay [12]. Besides, in assay [2], the inhibition of aggregation was -15.5% (inactive). Besides, the figures for the nuclei count in assay [2] and in assay [3] were 110% and 126%, respectively. The z-score in assay [4] (setting [13]) is 1.27; in assay [4] (setting [14]), -0.327; in assay [4] (setting [15]), -0.893. In addition, in [6], the fluorescence slope is -0.459 (inactive). For the same molecule, the NADPH fluorescence slope in [7] is 2.3e-05 (inactive). The slope in assay [8] is 0.00611 (inactive). Further, the molecule was classed as inactive in assay [9].

As for `CC(=Nc1ccc(C)c(C)c1)C1=C(O)CCC1=O`, the cell count in assay [1] was determined as 616. The inhibition in [1] was -14.9% (inactive); in [3], -30.7% (inactive); in assay [5], 4.72% (inactive); in [10], 2.51% (inactive); in [11], -16.6% (inactive); in [12] it was -35.9% (inactive). In [2], the inhibition of aggregation was 30.6% (inactive). Besides, the values for the nuclei count in assay [2] and in assay [3] were 87.4% and 143%, respectively. Besides, the values for the z-score in [4] (setting [13]), in [4] (setting [14]) and in assay [4] (setting [15]) were 0.598, -0.724 and 0.505, respectively. Moreover, in [6], the fluorescence slope was -0.423 (inactive). Further, in assay [7], the NADPH fluorescence slope is -4.1e-05 (inactive). Further, the slope in assay [8] is 0.00609 (inactive). Further, the molecule was called inactive in assay [9].

With `N#C/C(=C\c1ccc(O)c(O)c1)C(=O)NCCCc1ccccc1`, in assay [1], the cell count was found to be 629. Also, the inhibition in [1] was 3.7% (inactive); in [3], -94.6% (inactive); in [5], 16.8% (inactive); in assay [10] it was 2.27% (inactive) and -1.78% (inactive); in [11] it was -14.9% (inactive); in assay [12], -17.2% (inactive). In assay [2], the inhibition of aggregation is -14.6% (inactive). Besides, the nuclei count stood at 98.2% in assay [2] and 131% in assay [3]. For the same molecule, the z-score in [4] (setting [13]) was 1.89; in assay [4] (setting [14]), 0.253; in [4] (setting [15]) it was -0.466. The fluorescence slope in assay [6] is -0.49 (inactive). The NADPH fluorescence slope in [7] is -5.4e-05 (inactive). In addition, the slope in assay [8] was 0.00485 (inactive). In addition, in assay [9], the outcome was inactive.

On to `CCc1cn([C@H]2C[C@H](O)[C@@H](CO)O2)c(=O)[nH]c1=O`, for which the cell count in assay [1] turned out to be 644. For the same molecule, the inhibition was -9.9% (inactive) in assay [1]; -69.2% (inactive) in assay [3]; 9.37% (inactive) in assay [5]; 21.4% (inactive) in assay [10]; 18.1% (inactive) in [11]; 34% (inactive) in assay [12]. In addition, the inhibition of aggregation in [2] is -3.6% (inactive). For the same molecule, the nuclei count in [2] was found to be 102%; in [3] it was 120%. Besides, the figures for the z-score in assay [4] (setting [13]), in [4] (setting [14]) and in [4] (setting [15]) were -0.967, -0.117 and 0.506, respectively. Further, in [6], the fluorescence slope was -0.477 (inactive). In addition, in [7], the NADPH fluorescence slope is 5.1e-06 (inactive). Moreover, in [8], the slope is 0.00501 (inactive). Besides, the molecule was called inactive in assay [9].

Take `Clc1ccc(Cl)c(-c2ccc(/C=N/c3ncn[nH]3)o2)c1`: the cell count in assay [1] turned out to be 439. Also, the inhibition in [1] is -0.4% (inactive); in assay [3] it was -127% (inactive); in assay [5], -4.27% (inactive); in assay [10], 73.7% (active); in assay [11], 13.4% (inactive); in assay [12], 18.3% (inactive). Further, the inhibition of aggregation in assay [2] was 6.2% (inactive). In addition, the nuclei count in assay [2] is 104%; in assay [3], 122%. The z-score in assay [4] (setting [13]) is -0.606; in assay [4] (setting [14]) it was -0.195; in assay [4] (setting [15]), 1.4. Also, the fluorescence slope in assay [6] is -0.438 (inactive). In assay [7], the NADPH fluorescence slope is -5.6e-05 (inactive). Also, the slope in assay [8] is 0.0057 (inactive). Moreover, the call in assay [9] was inactive.

For the molecule `Cc1oc2cc(O)ccc2c(=O)c1-c1cnn(-c2ccccc2)c1`, the cell count in assay [1] was found to be 454. Moreover, the inhibition in assay [1] is -6.5% (inactive); in [3] it was -212% (inactive); in assay [5] it was -9.91% (inactive); in [10], 9.82% (inactive); in assay [11], 7.89% (inactive); in [12], 0.114% (inactive). For the same molecule, the inhibition of aggregation in [2] is -9% (inactive). For the same molecule, the nuclei count in assay [2] was 102%; in [3], 120%. Moreover, the z-score in assay [4] (setting [13]) was -0.098; in assay [4] (setting [14]) it was -0.0689; in assay [4] (setting [15]), 0.86. Besides, the fluorescence slope in [6] is -0.486 (inactive). In [7], the NADPH fluorescence slope was 1.2e-05 (inactive). In assay [8], the slope was 0.00452 (inactive). For the same molecule, the result in assay [9] was inactive.
